Bioassay records from PubChem.
Shown are actives, neighbours in structure and some others; about 1.6% of the full set was active somewhere.
KCNQ2 enhance: potentiators of rat KCNQ2 potassium channel. O88943. CHO-K1 KCNQ2, FluxOR thallium flux fluorescence; hits give high values. B-score at 10 µM. hit rate 0.54% among 310,000. AID 2239;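 active = fluorescence ratio B-score at least 3 SD of library B-scores, with initial fluorescence B-score within 3 of them, cut at about 5.3 in these data; same plate scores as AID 2156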;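 also: B-score of peak minus minimum over baseline fluorescence ratio after K+ and Tl+ stimulus; positive B-score means potentiation of KCNQ2 with more thallium influx and brighter signal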
KCNQ2 inh: blocks the rat KCNQ2 potassium channel. B-score at 10 µM. O88943. AID 2156. hit rate 1.1% among 310,000. CHO-K1 KCNQ2, FluxOR thallium flux, 20 min; hits give low values;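 active = fluorescence ratio B-score at most minus 3 library SDs, with starting brightness B-score within 2 library SDs, cut at about -5.5 in these data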
Kir21 confirm: confirmation of mouse Kir2.1 potassium channel inhibitors; shares compounds with KCNQ2 enhance; Kir2.1-expressing cells, FluxOR thallium flux fluorescence; hits give low values; Tl flux remaining, % of negative control (hits give low values), % at 10 µM; hit rate 41% among 2,300;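 active = Primary-screen hit whose thallium flux fell at least 3 control SD below untreated wells in both duplicates, with normal baseline fluorescence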;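 also: 0% = blank wells without stimulus and 100% = stimulated no-compound controls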
HEK293 Tl flux: counter-screen for Kir2.1 inhibitors: effect in parental HEK293 cells; shares compounds with KCNQ2 enhance; FluxOR thallium flux fluorescence; 0% = unstimulated blank wells; FluxOR signal as % of negative control (100 = no effect), % at 10 µM; hit rate 19% among 2,300;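 active = dye signal at least 3 control SD above or below untreated wells in both duplicates, raw fluorescence within 3, either direction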;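 also: percent is based on the flux ratio of peak minus minimum fluorescence over baseline F0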
CHO-K1 Tl ctr: counter-screen for KCNQ2 potentiators: effect in parental CHO-K1 cells | shares compounds with KCNQ2 enhance | FluxOR thallium flux fluorescence; zero = vehicle mean+3SD, 100% = vehicle-minus-blank window | activity increase over 3SD of controls, % at 10 µM | hit rate 43% among 1,200 | AID 2282;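 active = signal rise of at least 3 SD above the untreated control mean, in both duplicate wells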;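 also: counter screen of KCNQ2 potentiator hits so any rise reflects channel-independent effects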
KCNQ1 pot spec: selectivity of KCNQ2 potentiators: effect on human KCNQ1; activation over 3SD threshold, % at 10 µM; AID 2283; CHO KCNQ1 stable, FluxOR thallium flux fluorescence; beyond 3SD, as % of vehicle-control signal; hit rate 28% among 1,200; shares compounds with KCNQ2 enhance;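 active = fluorescence ratio rise of at least 3 SD of vehicle wells above their mean, in both replicate wells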;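 also: 0% = vehicle mean plus 3 SD and 100% = vehicle minus unstimulated blank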
Target sequence (P51787 whole entry, looked up): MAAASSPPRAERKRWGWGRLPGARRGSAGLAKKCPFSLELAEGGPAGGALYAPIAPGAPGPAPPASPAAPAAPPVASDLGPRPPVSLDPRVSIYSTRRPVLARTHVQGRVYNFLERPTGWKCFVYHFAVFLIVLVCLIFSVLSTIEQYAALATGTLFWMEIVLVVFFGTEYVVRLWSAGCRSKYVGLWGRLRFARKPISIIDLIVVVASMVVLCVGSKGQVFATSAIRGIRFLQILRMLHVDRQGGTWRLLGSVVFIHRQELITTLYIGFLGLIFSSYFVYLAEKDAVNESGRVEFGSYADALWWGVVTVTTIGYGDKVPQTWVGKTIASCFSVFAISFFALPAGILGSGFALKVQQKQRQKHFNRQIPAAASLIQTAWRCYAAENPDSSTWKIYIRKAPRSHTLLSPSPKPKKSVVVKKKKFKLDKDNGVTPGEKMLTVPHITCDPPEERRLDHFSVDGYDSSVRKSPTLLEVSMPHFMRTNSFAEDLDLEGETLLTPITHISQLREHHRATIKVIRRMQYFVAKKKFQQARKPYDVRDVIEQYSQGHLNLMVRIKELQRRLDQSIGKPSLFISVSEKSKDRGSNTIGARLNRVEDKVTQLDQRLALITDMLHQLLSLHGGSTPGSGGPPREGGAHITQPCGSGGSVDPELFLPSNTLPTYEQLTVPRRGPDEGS
KCNQ2 pot confirm: confirmation of rat KCNQ2 potassium channel potentiators; potentiation, less the hit threshold, % at 10 µM; shares compounds with KCNQ2 enhance; CHO-KCNQ2 cells, FluxOR thallium flux fluorescence; hit rate 68% among 1,200;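 active = fluorescence ratio rising 3 SD or more over the vehicle control mean in both replicates, plus primary screen hit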;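 also: peak minus minimum thallium fluorescence divided by baseline after K/Tl stimulus; 0% = vehicle mean plus 3 SD and 100% = vehicle minus unstimulated blank difference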
Kir2-1 sel: mouse Kir2.1 off-target activity of KCNQ2 potentiators | shares compounds with KCNQ2 enhance | HEK293 Kir2.1, FluxOR thallium flux fluorescence | activity over 3SD threshold, % at 10 µM | hit rate 2% among 1,200;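 active = fluorescence ratio rise of at least 3 SD above the vehicle-control mean, seen in both replicates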;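 also: 0% = vehicle mean plus 3 SD and 100% = vehicle minus no-stimulus blank window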
KCNQ2 W236L MoA: KCNQ2 potentiators acting on retigabine-insensitive rat KCNQ2 W236L mutant | shares compounds with KCNQ2 enhance | CHO KCNQ2-W236L, automated patch clamp current | current increase over 3SD of negative controls (%), hits give high values, % at 25 µM | hit rate 10% among 940;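 active = current increase at least 3 SD of the untreated controls above them in both duplicate recordings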
Active calls of the source: *; i = inactive; / = no result shown.

SMILES | KCNQ2 enhance | KCNQ2 inh | Kir21 confirm | HEK293 Tl flux | others
Cc1c(C(=O)N2CCCCC2)nn(-c2ccc(Cl)cc2)c(=O)c1C#N | 0.73 | i | / | /
O=C(CNC(=O)c1ccccn1)N=Nc1c(O)[nH]c2ccccc12 | 1.9 | i | / | /
COc1ccc(NC(=O)CSCC(=O)Nc2ccccc2N2CCCCC2)cc1 | 6.7* | i | / | / | CHO-K1 Tl ctr=19*;KCNQ1 pot spec=60*;KCNQ2 pot confirm=-22;Kir2-1 sel=-65
O=C(Nn1cc(C(=O)Nc2ccccc2F)c2ccccc2c1=O)c1cnccn1 | / | i | / | /
N#Cc1c(-n2cccc2/C=N/O)sc2c1CCCC2 | / | i | 46%* | i
Cc1cc(NC(=O)CCC(=O)N(c2ccccc2)C(C(=O)NC2CCCC2)c2ccccc2C)no1 (stereo not given) | 0.03 | i | / | /
CCCCCCC(O)(c1ccc(OC)cc1)C(CN1CCOCC1)c1ccccc1 (stereo not given) | 6.4* | i | i | i | CHO-K1 Tl ctr=-24;KCNQ1 pot spec=-9;KCNQ2 pot confirm=6.2*;Kir2-1 sel=-45;KCNQ2 W236L MoA=i
CCCCNC(=S)Nc1ccc(Oc2ccccc2)cc1 | / | i | / | /
COc1cccc(NC(=O)c2ccccc2N2C(=O)C3C4C=CC(C4)C3C2=O)c1 (stereo not given) | / | i | / | /
Cc1ccc(Cl)cc1NC(=O)C1CC1c1ccccc1 (stereo not given) | 6.2* | i | i | i | CHO-K1 Tl ctr=-14;KCNQ1 pot spec=-13;KCNQ2 pot confirm=-1;Kir2-1 sel=-39;KCNQ2 W236L MoA=i
O=[N+]([O-])c1cc(C(F)(F)F)ccc1Sc1ccc2ccccc2n1 | / | i | / | /
CCN1CCN(c2ccc(S(=O)(=O)N3CCCCC3)cc2NC(=O)c2cc3ccccc3o2)CC1 | / | i | / | /
N=c1n(Cc2ccc(Cl)cc2)c2ccccc2n1CC(O)COc1ccccc1 (stereo not given) | / | i | / | /
COc1ccc(-n2nc3c(c2NC(=O)c2ccc4c(c2)OCO4)CS(=O)(=O)C3)cc1 | 0.6 | i | / | /
C/C(=N/NC(=O)CNC(=O)C1COc2ccccc2O1)c1ccc([N+](=O)[O-])cc1 (stereo not given) | 1.2 | i | / | /
COc1ccc(C(OCC(O)CNCCc2ccccc2)c2ccc(OC)cc2)cc1 (stereo not given) | / | i | 44%* | i
CCCCSCCCNC(=O)c1ccc(CS(=O)(=O)c2ccc(OC)cc2)o1 | / | i | / | /
Cc1ccc(NC(=O)CCNS(=O)(=O)c2ccc3[nH]c(=O)oc3c2)cc1F | / | i | / | /
c1ccc(-n2cnnc2SCc2cn3ccsc3n2)cc1 | / | i | / | /
CCCOc1ccc(C(CC(=O)O)NC(=O)c2sc3ccccc3c2Cl)cc1 (stereo not given) | 0.21 | i | / | /
O=C(CN1C(=O)NC2(CCCCC2)C1=O)NCc1ccc2c(c1)OCO2 | / | i | / | /
CN(C)C(CNC(=O)c1ccc(C(F)(F)F)cc1)c1ccco1 (stereo not given) | / | i | / | /
NC(=O)c1ccccc1NC(=O)CCn1c(=S)oc2ccccc21 | / | i | / | /
CCN(CC)CCNC(=O)c1cn(CC)c2cc(N3CCN(C)CC3)c(F)cc2c1=O | 0.15 | i | / | /
CCc1nc(N2CCCCC2)c2oc3ccccc3c2n1 | / | i | / | /
SMILES | KCNQ2 enhance | KCNQ2 inh | Kir21 confirm | HEK293 Tl flux | others
CCc1ccccc1NC1=NCC(=O)N1Cc1ccc(OC)cc1 | / | i | / | /
COc1ccc(C(=O)Nc2nnc(Cc3ccccc3)s2)c(OC)c1 | / | i | / | /
CCCCCCn1c(C(C)NC(=O)c2ccco2)nc2ccccc21 (stereo not given) | -6.2 | -6.2* | 54%* | i
Oc1c(CN2CCN(c3ccccc3)CC2)cc(Br)c2cccnc12 | 0.22 | i | / | /
CCCOc1ccc(C(=O)CCN2CCCCC2)cc1 | / | i | / | /
O=C(/C=C/c1ccccc1)n1cnnc1SC/C=C/c1ccccc1 | / | i | i | i
C=CCn1c(SCC(=O)NCc2ccccc2)nnc1-c1ccccc1O | / | i | / | /
Cc1ccc(S(=O)(=O)NCC(=O)OCC(=O)N(C)C2CCS(=O)(=O)C2)cc1 (stereo not given) | 0.16 | i | / | /
Cc1ccc(C(=O)CSC2=C(C#N)C(c3ccco3)C3=C(CCCC3=O)N2)cc1 (stereo not given) | 6.6* | i | i | i | CHO-K1 Tl ctr=0.0*;KCNQ1 pot spec=5.9*;KCNQ2 pot confirm=-7;Kir2-1 sel=-30
COc1ccc(C[C@H]2CN3C(=NC[C@@H]3Cc3ccccc3)N2CCNC(=O)CCC2CCCCC2)cc1 | / | i | 40%* | i
N#C/C(=C\c1cccc(Oc2ccccc2)c1)C(=O)N1CCOCC1 | -6.4 | -6.4* | 36%* | i
Cc1ccc(CCNS(=O)(=O)c2cc3c(cc2Cl)NC(=O)CO3)cc1 | / | i | / | /
CCN(CC)CCN1C(=O)C(=O)/C(=C(/O)c2ccc(S(=O)(=O)N3CCOCC3)cc2)C1c1ccc(Cl)cc1 (stereo not given) | / | i | / | /
O=C(CC1(c2ccc(Cl)cc2)C2CC3CC(C2)CC1C3)NCCO (stereo not given) | 5.4* | i | i | i | CHO-K1 Tl ctr=48*;KCNQ1 pot spec=72*;KCNQ2 pot confirm=14*;Kir2-1 sel=-46;KCNQ2 W236L MoA=i
Cc1ccc(NC(=O)CC(O)(C(F)(F)F)C(F)(F)F)c(Br)c1 | 8.7* | i | i | i | CHO-K1 Tl ctr=54*;KCNQ1 pot spec=54*;KCNQ2 pot confirm=31*;Kir2-1 sel=-39;KCNQ2 W236L MoA=i
CCOC(=O)c1c(CSc2ccc(CC)cc2)oc2ccc(O)c(CN(C)C)c12 | -5.8 | -5.8* | 16%* | i
COC(=O)/C(=C\c1cc(OC)c(OC)c(OC)c1)c1nc2ccccc2[nH]1 | / | i | / | /
O=C(CCC1CCCCC1)NCCN1C2=NC[C@H](Cc3ccc(O)cc3)N2C[C@H]1Cc1ccc(O)cc1 | 0.57 | i | / | /
COC(=O)c1ccc(NC(=O)C2CC3CCC2C3)cc1 (stereo not given) | 1.2 | i | / | /
CCN1C(=O)N[C@@H](c2cccc(F)c2)C(C(=O)OC)=C1C | 0.13 | i | / | /
COCCNC(=O)C(c1ccc(O)cc1)N(Cc1cccs1)C(=O)CCC(=O)Nc1ccccn1 (stereo not given) | / | i | / | /
O=CC1=C(c2ccccc2)Oc2ccccc2O1 | / | i | 52%* | i
O=S(=O)(c1ccccc1)N(Cc1ccccc1)c1ccccn1 | / | i | i | i
Cc1ccc(NC(=O)C(OC(=O)c2ccccc2Cl)c2ccccc2)cc1Cl (stereo not given) | / | i | / | /
CCC(C)c1ccccc1NC(=S)NC(=O)c1ccco1 (stereo not given) | 12* | i | i | 383%* | CHO-K1 Tl ctr=-7;KCNQ1 pot spec=68*;KCNQ2 pot confirm=48*;Kir2-1 sel=-16;KCNQ2 W236L MoA=i
Cc1c(C(=O)O)oc2ccc(S(=O)(=O)N3CCCC3)cc12 | / | i | / | /
CSc1nc2ccc3nc(NC(=O)c4ccc(C)cc4)sc3c2s1 | 0.66 | i | / | /
